# Test results taken from PubChem BioAssay (NCATS).
# Inconclusive results are not listed. Calls of active or inactive are those of the source. The call rests on the fitted dose curve; in most records, active means well fitted inhibition curve with a large enough effect; inconclusive means small, poorly fitted or top-dose-only effect; inactive means no such curve, though single readings can be large or run the other way.
# Test: qHTS to identify inhibitors of the type 1 interferon - major histocompatibility complex class I in skeletal muscle: primary screen against the NCATS Mechanism Interrogation Plate v5.0 (MIPE) Libary (AID 1347411); further: nearly all actives have a fitted effect of over 65% in size;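 on activity change, negative = inhibition: plate controls were vehicle for no effect and reference inhibitor for full effect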
# Details: iHSKM cells + IFN-b, HiBiT-tagged MHC-I luminescence, 24 h; series mostly up to 45.8 µM; activity change, negative = inhibition: at the top concentration
# In short: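 Luminescence from HiBiT-tagged endogenous HLA-B*08:01 served as the MHC class I read-out. CRISPR-engineered C25cl48 human myoblasts received 4.0 ng/ml IFN-beta plus compound for 24 hrs, with an 11-point, 1:3 series topping at 46 uM final.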
SMILES,"activity change, negative = inhibition",outcome
CC(C)n1c(/C=C/[C@H](O)C[C@H](O)CC(=O)O)c(-c2ccc(F)cc2)c2ccccc21,-5.83% (inactive),
CN(C)C(N)=NC(=N)N,,inactive
OCCOc1ccc(/C(=C(/CCCl)c2ccccc2)c2ccccc2)cc1,-23.8% (inactive),
C=CC(=O)N[C@H]1CCOC[C@H]1Nc1ncc2cc(-c3c(Cl)c(OC)cc(OC)c3Cl)ccc2n1,-17.2% (inactive),
O=C(Nc1cnccc1Cl)N1CCN(Cc2ccc3c(c2)OC(F)(F)O3)CC1,-24.5% (inactive),
COC(=O)N(CC(=O)O)Cc1cccc(OCc2nc(-c3ccc(Cl)cc3)oc2C)c1,20.8% (inactive),
COc1ccc(S(=O)(=O)NCc2ccc(C(=O)NCCc3ccc(Cl)cn3)cc2)cc1,12.9% (inactive),
CN1C[C@@H]2c3ccccc3Oc3ccc(Cl)cc3[C@H]2C1,-8.03% (inactive),
NC(=S)N/N=C/c1ncccc1N,-12.5% (inactive),
CC[C@@H](Oc1cccc(CN(CCCOc2ccc(OC)cc2)c2nc3ccccc3o2)c1)C(=O)O,-22.7% (inactive),
C[C@H]1CN(C2COC2)CCN1c1ccc(Nc2cc(-c3ccnc(N4CCn5c(cc6c5CC(C)(C)C6)C4=O)c3CO)cn(C)c2=O)nc1,-9.19% (inactive),
C/C=C(/C)C(=O)O[C@H]1C(C)=CC23C(=O)C(C=C(CO)[C@@H](O)[C@]12O)[C@H]1[C@@H](C[C@H]3C)C1(C)C (stereo not given in full),-4.98% (inactive),
C[C@@H]1Cc2c([nH]c3ccccc23)[C@@H](c2c(F)cc(/C=C/C(=O)O)cc2F)N1CC(C)(C)F,-21.8% (inactive),
Cc1cc(Oc2ccc3nc(COc4ccc(CC5SC(=O)NC5=O)cc4)n(C)c3c2)cc(C)c1N (stereo not given),6.53% (inactive),
CN1C(=O)N(c2cc(Cl)cc(Cl)c2)C(=O)[C@]12CN(Cc1cc(C(=O)O)cs1)C[C@H]2c1ccc(C#N)cc1,-13.7% (inactive),
